SENP6 block: inhibitors of human SENP6 protease. Q9GZR1. Recombinant SENP6 catalytic domain, aminoluciferin luminescence. inhibition, % at 10 µM. actives 1.8% (n = 330,000);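 active = inhibition above about 50% at the single tested dose, limit read from the data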;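 also: plate controls were DMSO wells with enzyme for no effect and DMSO wells lacking enzyme for full effect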
SENP8 block-1: inhibitors of human SENP8 protease. Q96LD8. inhibition, % at 10 µM. purified SENP8, Z-RLRGG-aminoluciferin cleavage, luminescence. actives 1.2% (n = 330,000). AID 2540; in the data active = inhibition above about 50%
Target sequence (Q96LD8 whole entry, looked up): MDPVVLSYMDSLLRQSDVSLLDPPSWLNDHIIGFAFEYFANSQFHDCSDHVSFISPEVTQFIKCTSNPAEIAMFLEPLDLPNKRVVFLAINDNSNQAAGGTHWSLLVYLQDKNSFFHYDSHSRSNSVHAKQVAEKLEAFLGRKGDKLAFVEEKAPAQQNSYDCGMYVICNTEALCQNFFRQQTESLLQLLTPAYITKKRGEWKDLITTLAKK
SENP7 block: blocks the human protease SENP7; Q9BQF6; recombinant SENP7, Z-RLRGG-aminoluciferin luminescence, 40 min; inhibition, % at 5 µM; actives 1.5% (n = 330,000); AID 434973;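 active = inhibition above about 50% at the single test dose, limit read from the data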;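 also: plate controls were DMSO with enzyme for no effect and no enzyme buffer wells for full effect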
SENP8 block-2: inhibitors of human SENP8 protease; inhibition, % at 20 µM; recombinant SENP8, Nedd8 substrate fluorescence; AID 602440; Q96LD8; actives 0.64% (n = 360,000); in the data active = inhibition mostly above about 40%, no sharp cut-off; inactive = mostly below about 27%
Platelet DG rel: platelet dense granule release activity; actives 0.22% (n = 300,000); inhibition, %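 (compounds screened at 7.5 µM in platelet-rich plasma)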; human platelet-rich plasma, SFLLRN dense granule ATP release, luminescence; AID 1663;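 active = mean replicate score, as percent of positive control, at or above 50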
SENP8 conf: confirmation of human SENP8 protease inhibitors | Recombinant SENP8, Z-RLRGG-aminoluciferin luminescence, 60 min | shares compounds with SENP7 block | inhibition, % at 12.5 µM | actives 40% (n = 6,200);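 active = mean inhibition across replicates above about 50%, limit read from the data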
SENP6 confirm: confirmation of human SENP6 protease inhibitors. shares compounds with SENP7 block. recombinant SENP6, Z-RLRGG-aminoluciferin luminescence. inhibition, % at 12.5 µM. actives 58% (n = 6,200)
SENP7 conf: human SENP7 inhibition, confirmed; shares compounds with SENP7 block; recombinant SENP7, Z-RLRGG-aminoluciferin luminescence, 40 min; inhibition, % at 12.5 µM; actives 69% (n = 6,200)
Casp3 SENP sel: caspase-3 inhibition (SENP selectivity assay). inhibition, % at 12.5 µM. purified caspase-3, Z-DEVD-aminoluciferin luminescence, 60 min. actives 60% (n = 6,200). shares compounds with SENP7 block;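 active = mean inhibition above about 50%, limit read from the data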;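 also: plate controls were enzyme with DMSO for no effect and wells without caspase-3 for full effect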
Target sequence (P42574 28-227 limits assumed): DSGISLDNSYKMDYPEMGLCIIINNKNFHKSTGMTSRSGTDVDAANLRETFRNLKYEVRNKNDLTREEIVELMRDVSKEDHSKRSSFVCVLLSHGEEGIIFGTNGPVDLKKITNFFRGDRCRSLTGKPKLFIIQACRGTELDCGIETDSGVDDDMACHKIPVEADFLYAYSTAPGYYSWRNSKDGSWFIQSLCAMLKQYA
SENP luc ctr: luminescence interference (SENP counter-screen); inhibition, % at 12.5 µM; actives 39% (n = 6,200); shares compounds with SENP7 block; Pre-incubated SENP8/Z-RLRGG-aminoluciferin, luciferase luminescence interference;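 active = mean inhibition above about 50% when retested at one dose, limit read from the data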;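 also: plate controls were DMSO wells with completed reaction for no effect and substrate without enzyme for full effect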
Starred values were filed as active, the others as inactive; · = not tested or not shown. In the library only some 2.4% were active in any assay of this set; here they are far more common.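 The calls were made as follows, unless noted: active = mean inhibition above about 50% in the one-dose retest (limit read from the data); inactive = the rest.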

SMILES	SENP6 block	SENP8 block-1	SENP7 block	SENP8 block-2	Platelet DG rel	SENP8 conf	SENP6 confirm	SENP7 conf	Casp3 SENP sel	SENP luc ctr
CCc1cc(C(=O)N(CCCOC)c2c(N)n(Cc3ccccc3)c(=O)[nH]c2=O)sc1C	11.6	7.6	-4.4	-81.5	-0.5	·	·	·	·	·
C/C(CCC(C)C)=N\Nc1cc(C)c2ccccc2n1	5.0	-11.5	6.9	-440.2	-3.0	·	·	·	·	·
O=C1/C(=C/c2cccs2)Cc2ccccc21	91.0*	84.2*	92.3*	7.0	18.5	82.6*	90.9*	98.6*	86.7*	70.4*
O=C(Nc1ccccc1)Nc1cccc2nsnc12	94.6*	90.6*	95.2*	-73.3	9.8	95.9*	96.3*	100.4*	92.2*	89.5*
Cn1cc(Cl)c(C(=O)Nc2nc3ccccc3s2)n1	96.2*	95.5*	0.6	1.5	20.1	13.5	98.1*	102.9*	96.2*	44.8
N#Cc1c(-c2ccccc2Cl)noc1/C=C/Nc1ccc(C(=O)O)cc1	94.8*	95.3*	68.7*	-338.1	-1.4	88.7*	97.0*	97.2*	84.1*	11.9
COc1ccc(CCNC(=O)COC(=O)c2cc(=O)[nH]c3ccccc23)cc1	-26.5	2.1	2.5	-267.9	·	·	·	·	·	·
COc1cc(Br)cc(C(=O)N2CCc3ccccc32)c1OC	·	·	·	6.8	·	·	·	·	·	·
COc1ccc2oc(C(=O)NCCc3ccccc3)c(C)c2c1	89.5*	84.1*	88.4*	-201.3	1.3	92.9*	92.5*	100.0*	85.5*	72.2*
COC(=O)C1[C@H]2C(=O)N(Cc3cccs3)C[C@]23C=C[C@H]1O3 (some centres undefined)	-6.3	-1.1	0.3	9.1	7.4	·	·	·	·	·
COc1ccccc1/C=C/C(=O)Nc1cccnc1Cl	24.7	9.6	0.6	-87.2	2.8	·	·	·	·	·
Cn1c(COc2ccccc2Br)nc2ccccc21	69.4*	60.5*	49.1	14.4	-1.7	51.5*	70.7*	91.0*	63.0*	31.3
CC(=O)NCCN=Cc1sc2ccccc2c1O	-17.6	-1.2	4.8	-63.4	4.8	·	·	·	·	·
O=C(NCCCN1CCOCC1)c1sc2cc([N+](=O)[O-])ccc2c1Cl	62.4*	4.9	-1.5	13.4	8.5	-7.7	-5.3	-9.4	4.5	0.1
CCOc1ccc(NC(=O)Nc2ccon2)cc1	55.4*	15.3	53.8*	-2.6	31.1	22.4	21.2	66.7*	74.5*	22.8
CC(=O)N1CCN(c2ccc([N+](=O)[O-])c(NCC3CCCO3)c2)CC1 (centres undefined)	1.6	-1.5	6.7	35.9	3.6	·	·	·	·	·
CCCc1cc(C(=O)Nc2ccc(F)cc2F)no1	62.9*	38.3	40.3	13.1	6.8	7.7	38.7	71.0*	60.0*	0.0
Brc1ccc(-c2nnc(-c3ccccc3Br)o2)cc1	63.9*	70.2*	73.7*	3.2	0.4	18.0	18.1	24.7	27.9	15.1
COc1ccc2cc(C(=O)N3CCc4ccccc43)[nH]c2c1	86.3*	52.5*	92.6*	-24.2	-0.9	22.3	34.1	22.9	21.6	0.3
O=C(N/C(=C\c1ccc(Br)cc1)C(=O)N1CCOCC1)c1ccco1	-28.0	3.3	-0.9	-3.7	5.4	·	·	·	·	·
Cc1c(C)c2ccc(OCc3ccc(C(=O)O)o3)c(C)c2oc1=O	77.0*	65.2*	50.4*	-298.7	-4.1	8.9	66.0*	79.4*	16.4	56.6*
O=C(CSCc1ccco1)N1CCc2ccccc21	56.5*	33.8	32.9	13.7	-0.4	47.2	45.4	79.0*	67.5*	58.5*
C#CCNC(=O)c1ccc(OCc2ccccc2)cc1Cl	75.1*	63.4*	64.4*	10.8	-29.6	69.8*	66.9*	87.0*	80.0*	69.4*
FC(F)(F)c1cccc(-c2nc3nc(Cl)c(Cl)nc3[nH]2)c1	95.1*	93.4*	91.5*	-264.2	6.2	96.6*	97.7*	101.7*	91.8*	86.8*
O=C(COc1ccc(F)cc1)c1ccc2c(c1)CCCC2	18.5	5.2	8.7	10.0	6.3	·	·	·	·	·
SMILES	SENP6 block	SENP8 block-1	SENP7 block	SENP8 block-2	Platelet DG rel	SENP8 conf	SENP6 confirm	SENP7 conf	Casp3 SENP sel	SENP luc ctr
Cn1c(CNC(=O)CNC(=O)Cc2ccc(F)cc2)cc(=O)n(C)c1=O	-1.5	0.8	4.7	10.3	-5.0	·	·	·	·	·
CCn1cnc2sc(-c3ccccc3)cc2c1=O	58.2*	21.4	10.3	-29.2	25.2	36.8	30.4	64.7*	49.7	43.7
CCCn1c(SCC(=O)N(C)CC(=O)Nc2ccc(Cl)cc2)n[nH]c1=O	-6.3	8.4	6.9	-1.6	·	·	·	·	·	·
COc1ccc(/C(N)=N/OC(=O)c2ccc3c(c2)OCO3)cc1	49.6	28.4	68.4*	15.5	-3.8	8.7	25.4	30.7	30.3	4.4
O=C(Nc1ccc(OCc2ccccc2)cc1)Nc1ccccc1C(=O)NCCCN1CCOCC1	95.1*	95.4*	97.2*	-4.3	8.4	98.5*	99.5*	103.4*	97.9*	88.3*
O=C(CSc1nnc(CNc2ccc(F)cc2)n1CC1CCCO1)N1CCOCC1 (centres undefined)	-16.3	-2.4	-8.8	14.0	3.4	·	·	·	·	·
COc1cccc(CNC(=O)[C@@H]2CCCN2C(=O)[C@@H]2CCCN2)c1	·	·	·	7.3	·	·	·	·	·	·
Cc1ccc2cc(CN(CC(C)C)S(=O)(=O)c3cccc4nonc34)c(=O)[nH]c2c1	7.0	8.7	-0.5	-3.7	0.7	·	·	·	·	·
COc1cc(OC)c2cc(C(=O)N[C@H](C(=O)N3CCC[C@H]3C(=O)O)C(C)C)n(C)c2c1	-5.3	-3.8	3.0	-108.4	4.9	·	·	·	·	·
NC(=O)c1ccc(C(=O)N/N=C/c2cccc(Oc3ccccc3)c2)cc1	-1.4	7.0	2.7	4.3	-2.1	·	·	·	·	·
Cn1cccc1C(=O)OCc1csc(-c2ccccc2)n1	88.1*	94.1*	99.7*	-7.9	-0.1	-5.6	97.5*	102.2*	92.7*	89.1*
CCc1nc(NC(=O)NS(=O)(=O)c2ccccc2C(=O)OC)nc(OC)n1	-3.0	-8.7	0.1	8.5	0.3	·	·	·	·	·
Cc1cc(N2CCOCC2)nc2ccc(NC(=S)N3CCCCC3C)cc12 (centres undefined)	54.7*	29.2	12.8	-368.2	2.6	4.3	6.1	6.8	1.3	3.0
COc1ccc(C(=O)O/N=C(\C)c2ccccc2)cc1	95.5*	97.2*	100.5*	14.9	64.9*	99.7*	100.6*	103.3*	99.1*	98.4*
CCOc1ccc(NC(=S)Nc2ccc(OCC)cc2)cc1	-13.1	-10.3	-5.9	6.3	3.7	·	·	·	·	·
Cn1c(N)c(C(=O)CNC2CCCCC2)c(=O)n(C)c1=O	-9.4	3.5	-0.8	6.9	3.3	·	·	·	·	·

Screening data (PubChem BioAssay)
